tested on: Plasmodium falciparum; assay: GSK_TCMDC: Inhibition of Plasmodium falciparum Dd2 in whole red blood cells, using parasite LDH activity as an index of growth. Test compounds present at 2uM; type: functional

Row | SMILES | Inhibition [%]
1 | N=c1ccn(CC(=NO)c2ccc(Cl)c(Cl)c2)cc1 | 81
2 | FC(F)(F)c1ccc2[nH]c(-c3ccc(-c4cccc(CNCC5CCCO5)c4)cc3)nc2c1.O=C(O)C(F)(F)F (stereo not drawn) | 100
3 | FC(F)(F)c1ccc2[nH]c(-c3ccc(-c4cccc(CN5CCN(CCN6CCOCC6)CC5)c4)cc3)nc2c1.O=C(O)C(F)(F)F | 77
4 | CN(C)c1ccc(CN2CCC(NC(=O)c3ccc(-c4cccc(Cl)c4)s3)CC2)cc1.O=C(O)C(F)(F)F | 44
5 | Cc1cc(NCCC(=O)Nc2ccccc2)nc(NCC2CCCCC2)n1.O=C(O)C(F)(F)F | 62
6 | Cc1ccc(NC(=O)c2ccc(CN3CCCN(Cc4cccc(Cl)c4)CC3)cc2)cc1C.O=C(O)C(F)(F)F | 18
7 | CC1Cc2ccccc2N1S(=O)(=O)c1cccc(C(=O)Nc2nc(-c3ccccn3)cs2)c1 (stereo not drawn) | 77
8 | CCN(CCCN1CCCCC1)c1cc(C)nc(Nc2ccc(C)cc2Cl)n1.O=C(O)C(F)(F)F | 25
9 | CCc1ccc(NC(=O)c2ccc(CN3CCCN(CC4CCCCC4)CC3)cc2)cc1.O=C(O)C(F)(F)F | 48
10 | CCCCCCCCS(=O)(=O)NCCCC1CCN(CCCCCNC(=O)C=Cc2ccc(Cl)c(Cl)c2)CC1 | 26
11 | Cc1cnc(C(=O)Nc2cccc(-c3csc(-c4nc5ccccc5[nH]4)c3)c2)cn1 | 80
12 | CCCn1c(Sc2ccc(C#N)c([N+](=O)[O-])c2)nnc1-c1ccc(Cl)cc1 | 95
13 | COc1ccc(C2CCN(CCCCNC(=O)c3ccc(NC(=O)c4ccc(Cl)cc4)cc3)CC2)c(OC)c1.Cl | 95
14 | CCCNCc1ccc(-c2ccc(CN(Cc3ccc4c(c3)OCO4)C(=O)[C@H]3CCCO3)cc2)nc1.O=C(O)C(F)(F)F | 39
15 | O=C(O)C(F)(F)F.O=[N+]([O-])c1cccc(CNCC2CCC(CNCc3cccc([N+](=O)[O-])c3)CC2)c1 (stereo not drawn) | 76
16 | CC(C)N(CC(=O)c1ccc(O)c(C(=O)O)c1)Cc1ccccc1.Cl | 26
17 | CCN(CC)CCCNc1cc[n+]([O-])c2cc3ccccc3cc12 | 3
18 | Brc1cc(Br)c2c(c1)C(NCCCNc1nc3ncccc3[nH]1)CCN2.O=C(O)CCC(=O)O (stereo not drawn) | 83
19 | CCN(CC)CCCC(C)Nc1c2ccccc2nc2ccc3ccccc3c12.Cl (stereo not drawn) | 89
20 | Cc1ccc(Nc2cc(C)nn2-c2nc(C)cc(O)n2)cc1 | 95

Row | SMILES | Inhibition [%]
21 | CCCCCn1c(Sc2ccc(C#N)c([N+](=O)[O-])c2)nnc1-c1ccc(OC)cc1 | 44
22 | CCN(CC)/C(=N/C(=N)NCc1cccc(Cl)c1)NCCCCCCN/C(=N\C(=N)NCc1cccc(Cl)c1)N(CC)CC | 99
23 | CCN(CC)CCNC(=O)c1ccc(NC(=O)c2cc(-c3ccncc3)nc3ccccc23)cc1 | 2
24 | O=C(Nc1nc(-c2ccccn2)cs1)c1ccccc1COc1ccccc1 | 42
25 | CN(C(=O)c1ccc(Br)cc1)c1ccccc1[N+](=O)[O-] | 0
26 | CC(C)(C)c1ccc(N2C(N)=NC(N)=NC2(C)C)cc1.Cl | 0
27 | CCCN1CCN(CC(O)CNC(=O)Nc2ccc(Br)cc2)CC1.O=C(O)C(F)(F)F (stereo not drawn) | 100
28 | O=C(CSc1nc2ccc([N+](=O)[O-])cc2s1)Nc1ccccc1-c1ccccc1 | 49
29 | COc1cc(Nc2nc(N)c3cc(OC)c(OC)cc3n2)cc(OC)c1.Cl | 100
30 | Fc1ccc(NC(S)=NN=Cc2ccccn2)cc1 | 67
31 | O=C(Nc1ccc(-c2nc3ccccc3[nH]2)cc1)c1ccc(N2CCCC2)c([N+](=O)[O-])c1 | 95
32 | Cc1ccccc1CNc1ccc2nc(N)nc(N)c2c1 | 90
33 | O=S1(=O)C=C(c2ccccc2)CC1 | 44
34 | O=C(O)C(F)(F)F.O=C1OC(c2ccccc2)(c2ccccc2)CN1CC1CCN(Cc2ccc(O)c(Cl)c2)CC1 | 90
35 | COc1ccc(S(=O)(=O)N2CCCC(C)C2)cc1N1CCN(C(=O)c2ccc([N+](=O)[O-])o2)CC1 (stereo not drawn) | 4
36 | CC(=O)Oc1c(C2CCN(CCCCNC(=O)c3ccc(NC(=O)c4ccc(Cl)cc4)cc3)CC2)ccc2c1CCCC2 | 80
37 | COc1cccc(C(=O)NCCOc2ccccc2)c1Oc1ccccc1 | 98
38 | CCN(CC)CCCC(C)N=c1cc(C=Cc2ccc([N+](=O)[O-])cc2)[nH]c2ccc(OC)cc12 (stereo not drawn) | 100
39 | CCc1cn2c3c(cc(C(=O)N[C@@H](Cc4ccccc4)[C@H](O)CNC(C)(C)CCCC(C)C)cc13)N(C)S(=O)(=O)C2.O=CO | 98

tested on: HepG2; assay: GSK_TCMDC: Percent inhibition of human HepG2 cell line. Test compounds present at 10uM.; type: functional

Row | SMILES | Inhibition [%]
40 | N=c1ccn(CC(=NO)c2ccc(Cl)c(Cl)c2)cc1 | 23
41 | FC(F)(F)c1ccc2[nH]c(-c3ccc(-c4cccc(CNCC5CCCO5)c4)cc3)nc2c1.O=C(O)C(F)(F)F (stereo not drawn) | 36
42 | FC(F)(F)c1ccc2[nH]c(-c3ccc(-c4cccc(CN5CCN(CCN6CCOCC6)CC5)c4)cc3)nc2c1.O=C(O)C(F)(F)F | 47
43 | CN(C)c1ccc(CN2CCC(NC(=O)c3ccc(-c4cccc(Cl)c4)s3)CC2)cc1.O=C(O)C(F)(F)F | 65
44 | Cc1cc(NCCC(=O)Nc2ccccc2)nc(NCC2CCCCC2)n1.O=C(O)C(F)(F)F | 14
45 | Cc1ccc(NC(=O)c2ccc(CN3CCCN(Cc4cccc(Cl)c4)CC3)cc2)cc1C.O=C(O)C(F)(F)F | 41
46 | CC1Cc2ccccc2N1S(=O)(=O)c1cccc(C(=O)Nc2nc(-c3ccccn3)cs2)c1 (stereo not drawn) | 32
47 | CCN(CCCN1CCCCC1)c1cc(C)nc(Nc2ccc(C)cc2Cl)n1.O=C(O)C(F)(F)F | 44
48 | CCc1ccc(NC(=O)c2ccc(CN3CCCN(CC4CCCCC4)CC3)cc2)cc1.O=C(O)C(F)(F)F | 48
49 | CCCCCCCCS(=O)(=O)NCCCC1CCN(CCCCCNC(=O)C=Cc2ccc(Cl)c(Cl)c2)CC1 | 100
50 | Cc1cnc(C(=O)Nc2cccc(-c3csc(-c4nc5ccccc5[nH]4)c3)c2)cn1 | 31
51 | CCCn1c(Sc2ccc(C#N)c([N+](=O)[O-])c2)nnc1-c1ccc(Cl)cc1 | 12
52 | COc1ccc(C2CCN(CCCCNC(=O)c3ccc(NC(=O)c4ccc(Cl)cc4)cc3)CC2)c(OC)c1.Cl | 32
53 | CCCNCc1ccc(-c2ccc(CN(Cc3ccc4c(c3)OCO4)C(=O)[C@H]3CCCO3)cc2)nc1.O=C(O)C(F)(F)F | 18
54 | O=C(O)C(F)(F)F.O=[N+]([O-])c1cccc(CNCC2CCC(CNCc3cccc([N+](=O)[O-])c3)CC2)c1 (stereo not drawn) | 39
55 | CC(C)N(CC(=O)c1ccc(O)c(C(=O)O)c1)Cc1ccccc1.Cl | 0
56 | CCN(CC)CCCNc1cc[n+]([O-])c2cc3ccccc3cc12 | 13
57 | Brc1cc(Br)c2c(c1)C(NCCCNc1nc3ncccc3[nH]1)CCN2.O=C(O)CCC(=O)O (stereo not drawn) | 5
58 | CCN(CC)CCCC(C)Nc1c2ccccc2nc2ccc3ccccc3c12.Cl (stereo not drawn) | 24
59 | Cc1ccc(Nc2cc(C)nn2-c2nc(C)cc(O)n2)cc1 | 54

Row | SMILES | Inhibition [%]
60 | CCCCCn1c(Sc2ccc(C#N)c([N+](=O)[O-])c2)nnc1-c1ccc(OC)cc1 | 8
61 | CCN(CC)/C(=N/C(=N)NCc1cccc(Cl)c1)NCCCCCCN/C(=N\C(=N)NCc1cccc(Cl)c1)N(CC)CC | 17
62 | CCN(CC)CCNC(=O)c1ccc(NC(=O)c2cc(-c3ccncc3)nc3ccccc23)cc1 | 1
63 | O=C(Nc1nc(-c2ccccn2)cs1)c1ccccc1COc1ccccc1 | 34
64 | CN(C(=O)c1ccc(Br)cc1)c1ccccc1[N+](=O)[O-] | 3
65 | CC(C)(C)c1ccc(N2C(N)=NC(N)=NC2(C)C)cc1.Cl | 27
66 | CCCN1CCN(CC(O)CNC(=O)Nc2ccc(Br)cc2)CC1.O=C(O)C(F)(F)F (stereo not drawn) | 10
67 | O=C(CSc1nc2ccc([N+](=O)[O-])cc2s1)Nc1ccccc1-c1ccccc1 | 0
68 | COc1cc(Nc2nc(N)c3cc(OC)c(OC)cc3n2)cc(OC)c1.Cl | 7
69 | Fc1ccc(NC(S)=NN=Cc2ccccn2)cc1 | 56
70 | O=C(Nc1ccc(-c2nc3ccccc3[nH]2)cc1)c1ccc(N2CCCC2)c([N+](=O)[O-])c1 | 43
71 | Cc1ccccc1CNc1ccc2nc(N)nc(N)c2c1 | 59
72 | O=S1(=O)C=C(c2ccccc2)CC1 | 57
73 | O=C(O)C(F)(F)F.O=C1OC(c2ccccc2)(c2ccccc2)CN1CC1CCN(Cc2ccc(O)c(Cl)c2)CC1 | 26
74 | COc1ccc(S(=O)(=O)N2CCCC(C)C2)cc1N1CCN(C(=O)c2ccc([N+](=O)[O-])o2)CC1 (stereo not drawn) | 0
75 | CC(=O)Oc1c(C2CCN(CCCCNC(=O)c3ccc(NC(=O)c4ccc(Cl)cc4)cc3)CC2)ccc2c1CCCC2 | 21
76 | COc1cccc(C(=O)NCCOc2ccccc2)c1Oc1ccccc1 | 14
77 | CCN(CC)CCCC(C)N=c1cc(C=Cc2ccc([N+](=O)[O-])cc2)[nH]c2ccc(OC)cc12 (stereo not drawn) | 37
78 | CCc1cn2c3c(cc(C(=O)N[C@@H](Cc4ccccc4)[C@H](O)CNC(C)(C)CCCC(C)C)cc13)N(C)S(=O)(=O)C2.O=CO | 71
